In PubChem BioAssay (NCATS):
Values joined by “and” are separate entries in the source; they are usually repeats but may differ in a detail not shown here. Equal values may be shown once. Records with an inconclusive call do not appear. Active and inactive are the calls of the source. Unless noted, the call rests on the fitted dose curve; in most records, active means well fitted curve in the direction sought with a large enough effect; inconclusive means small, poorly fitted or top-dose-only effect, or another doubt; inactive means no such curve, though single readings can be large; an effect the other way counts as inactive or inconclusive.

What was measured:
[1] = Cell Viability - BJ (AID 421; calls by dose curve;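 further: potency means the concentration at half of the fitted maximal effect; cells exposed to compound for 40 hours at 37 °C before readout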); conditions: BJ fibroblast viability, qHTS
Method in brief: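 Cytotoxicity as drop in intracellular ATP (CellTiter-Glo, 20 min RT) after 40 hr compound exposure of BJ fibroblasts at 37 °C. Titrations scaled between DMSO and 100 uM tamoxifen, Hill-fitted for AC50.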

[2] = Cell Viability - Jurkat (AID 426;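 active means dose-dependent loss of cell ATP signal giving a full or clear fitted curve, ranked by lower potency value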;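 further: potency means the concentration at half of the fitted maximal effect; cells exposed to compound for 40 hours at 37 °C before ATP read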); conditions: qHTS
Method in brief: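 Luminescent ATP read-out (CellTiter-Glo, 20 min at room temperature) after 40 hr compound exposure at 37 °C of Jurkat E6-1 cells, 5000/well. Decreased ATP taken as cytotoxicity; AC50 from standard Hill equation.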

[3] = Cell Viability - Hek293 (AID 427;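 active means compounds whose dose-response curve shows a full or clear partial loss of cell viability, called from curve shape rather than a numeric limit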;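 further: potency means the concentration at half of the fitted maximal effect; cells exposed to compound for 40 hours at 37 °C before reading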); conditions: qHTS
Method in brief: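 Luminescent ATP content (CellTiter-Glo, 20 min at room temperature) was measured after a 40 hr, 37 °C compound exposure of HEK293 cells. AC50 values came from Hill-equation fits of qHTS concentration-response data normalized to DMSO and 100 uM tamoxifen.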

[4] = Cell Viability - SK-N-SH (AID 435; calls by dose curve;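 further: potency means the concentration at half of the fitted maximal effect; compound exposure lasted 40 h at 37 °C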); conditions: SK-N-SH neuroblastoma cell viability qHTS
Method in brief: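 SK-N-SH human neuroblastoma cells (1500/well) were exposed to compounds in complete medium for 40 h at 37 °C, and intracellular ATP was then measured by CellTiter-Glo luminescence. AC50 was taken from Hill fits, normalized to DMSO and 100 uM tamoxifen.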

[5] = Cellular Toxicity (caspase-3) Jurkat (AID 655); conditions: Jurkat caspase-3 activation, luminescence; caspase-3 activation: at 92.2 µM (top of the series), DMSO = 0%, tamoxifen = 100%;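 further: cells exposed to compound for 16 h at 37 °C before reading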
Method in brief: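 Jurkat cells (5000/well) in complete medium were treated with compounds for 16 hr at 37 °C, then Caspase-Glo 3/7 luminescence was read after 20 min at room temperature. Data normalized to DMSO (basal) and 100 uM tamoxifen (100%); AC50 from Hill fit.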

[6] = Cellular Toxicity (caspase-3) SHSY5Y (AID 657); conditions: SH-SY5Y caspase-3 activation, DMSO zero, 10 µM staurosporine = 100%; series mostly up to 91.7 µM
Method in brief: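 SH-SY5Y human neuroblastoma cells (1500/well) were treated with compounds for 16 h at 37 °C, then Caspase-Glo 3/7 luminescence was read after 1 h at room temperature. Data normalized to DMSO and 10 uM staurosporine; AC50 from Hill fits.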

[7] = Cellular Toxicity (caspase-3) BJ (AID 658); conditions: BJ fibroblasts, luminescence, normalized: DMSO 0%, staurosporine 100%; series mostly up to 91.7 µM
Method in brief: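 qHTS, BJ fibroblasts, 1000 cells/well; 5 hr preincubation, 16 hr compound, 37 °C; Caspase-Glo 3/7 reagent, 1 hr RT; luminescence. DMSO = 0%, 10 uM staurosporine = 100%. Hill-equation AC50.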

[8] = Cellular Toxicity (caspase-3) N2a (AID 665); conditions: N2a cells, luminescence, normalized: DMSO 0%, 10 µM staurosporine 100%; series mostly up to 92.2 µM;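 further: compound exposure lasted 16 h at 37 °C before readout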
Method in brief: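 Luminescent Caspase-Glo 3/7 readout in N2a mouse neuroblastoma cells after 16 h compound exposure at 37 °C. Signal scaled to DMSO (basal) and 10 uM staurosporine (100%). Concentration-response fitted with Hill equation for AC50.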

[9] = Cellular Toxicity (caspase-3) Renal Proximal Tubule (AID 667); conditions: renal proximal tubule cells; series mostly up to 91.7 µM;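 further: cells exposed to compound for 16 hours at 37 °C before detection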
Method in brief: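 Primary rat proximal tubule cells, 1000/well, 5 h plating at 37 °C, then compound 16 h at 37 °C. Caspase-Glo 3/7 reagent, 1 h RT, luminescence. Normalized to DMSO (basal) and 10 uM staurosporine (100%); Hill-fit AC50.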

[10] = MultiTox-Fluor Cytotoxicity Assay - LYMP1-001 - Dead Cells (AID 946); conditions: LYMP1-001 lymphoblastoid cells, dead-cell protease fluorescence; series mostly up to 92.2 µM
Method in brief: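 Cytotoxicity as increased dead-cell protease fluorescence (bis-AAF-R110, 485/520 nm), read 60 min after MultiTox-Fluor reagent. Human lymphoblastoid line exposed 16 h; Hill-fitted AC50, with DMSO as 0% and 15 uM tetraoctylammonium bromide as 100%.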

[11] = Cell Viability - LYMP1-002 - Assay at 16 hr (AID 948); conditions: LYMP1-002 lymphoblastoid cell viability; series mostly up to 92.2 µM;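 further: 0% = DMSO alone and full effect = 92 µM tetraoctylammonium bromide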
Method in brief: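 Human lymphoblastoid cells (LYMP1-002), 2500/well, were preincubated 5 hr at 37 C, then exposed to compounds for 16 hr at 37 C in complete medium. Cellular ATP was read by CellTiter-Glo luminescence after 30 min at room temperature; AC50 from Hill fits.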

[12] = MultiTox-Fluor Cytotoxicity Assay - LYMP1-003 - Dead Cells (AID 961); conditions: LYMP1-003 lymphoblastoid cells, dead-cell protease fluorescence; series mostly up to 92.2 µM; further: nearly all actives have a fitted effect of over 70% in size
Method in brief: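 Dead-cell protease release, detected as bis-AAF-R110 fluorescence at 485/520 nm, was measured in LYMP1-003 cells after 16 h compound treatment at 37 C. AC50 values came from Hill-modeled qHTS curves normalized to DMSO (0%) and 15 uM tetraoctylammonium bromide (100%).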

[13] = Cell Viability - LYMP1-003 - Assay at 24 hr (AID 963); conditions: LYMP1-003 lymphoblastoid cell viability; series mostly up to 92.2 µM;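 further: plate controls were DMSO only for no effect and tetraoctylammonium bromide positive control for full effect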
Method in brief: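 CellTiter-Glo luminescence (intracellular ATP) read after 24 hr, 37 C compound exposure of 2500 LYMP1-003 human lymphoblastoid cells/well in complete medium; qHTS concentration series; AC50 via standard Hill equation.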

[14] = Cell Viability - LYMP2-013 (AID 970); conditions: LYMP2-013 lymphoblastoid cells viability; series mostly up to 92.2 µM;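 further: 0% = DMSO only and full inhibition = tetraoctylammonium bromide control; nearly all actives have a fitted effect of over 55% in size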
Method in brief: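 CellTiter-Glo luminescence (cellular ATP) read after 30 min at RT. Cells: human lymphoblastoid line, 2500/well, 24 hr compound exposure at 37 C. Tetraoctylammonium bromide positive control; AC50 via standard Hill fit of qHTS titrations.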

[15] = Cell Viability - LYMP2-016 (AID 984); conditions: LYMP2-016 lymphoblastoid cell viability, qHTS; series mostly up to 92.2 µM;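 further: cells exposed to compound for 24 hours at 37 °C; on the % scale 0 is the no-effect control and ±100 the full control effect; nearly all actives have a fitted effect of over 55% in size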
Method in brief: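 Human lymphoblastoid cells (LYMP2-016), 2500/well in complete medium, preincubated 5 hr at 37 C, then compound-treated 24 hr at 37 C. Intracellular ATP read by CellTiter-Glo luminescence after 30 min at room temperature; AC50 from Hill-equation concentration-response fits.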

[16] = Cell Viability - LYMP1-002 - Assay at 24 hr (AID 993); conditions: LYMP1-002 lymphoblastoid cells viability; series mostly up to 92.2 µM; further: on the % scale 0 is the no-effect control and ±100 the full control effect
Method in brief: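 CellTiter-Glo luminescence (intracellular ATP) after 24 h compound exposure, 37 C, in LYMP1-002 human lymphoblastoid cells; decreased ATP taken as cytotoxicity. AC50 from standard Hill fit of concentration-response curves.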

[17] = qHTS Assay for Identification of Small Molecule Inducers of Hypoxia Response (AID 2120; active means well fitted curve in the direction sought with a large enough effect in the signal ratio, with a control signal flat, not every such curve was filed as active; the % refers to the signal ratio; further: 0% is about no effect); conditions: hypoxia response reporter cells, beta-lactamase ratio readout; series mostly up to 104 µM
Method in brief: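 Read-out: CCF4 FRET emission ratio 460nm/530nm (excitation 405nm), converted to %Activity, with AC50 fitted across a compound titration. ME-180 cells carried an HRE-driven beta-lactamase reporter; compound exposure 17 h, 37 degrees C.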

[18] = target: Peroxisome proliferator-activated receptor alpha (Homo sapiens) (UniProt Q07869); assay: qHTS assay for small molecule agonists of the peroxisome proliferator-activated receptor alpha (PPARalpha) signaling pathway (AID 651778); conditions: PathHunter PPARalpha complementation, chemiluminescence, 6 h; active compounds read high; further: % of control where 0% means no effect
Sequence of Peroxisome proliferator-activated receptor alpha (Homo sapiens) (Q07869 whole entry, looked up, the tested form may be a part): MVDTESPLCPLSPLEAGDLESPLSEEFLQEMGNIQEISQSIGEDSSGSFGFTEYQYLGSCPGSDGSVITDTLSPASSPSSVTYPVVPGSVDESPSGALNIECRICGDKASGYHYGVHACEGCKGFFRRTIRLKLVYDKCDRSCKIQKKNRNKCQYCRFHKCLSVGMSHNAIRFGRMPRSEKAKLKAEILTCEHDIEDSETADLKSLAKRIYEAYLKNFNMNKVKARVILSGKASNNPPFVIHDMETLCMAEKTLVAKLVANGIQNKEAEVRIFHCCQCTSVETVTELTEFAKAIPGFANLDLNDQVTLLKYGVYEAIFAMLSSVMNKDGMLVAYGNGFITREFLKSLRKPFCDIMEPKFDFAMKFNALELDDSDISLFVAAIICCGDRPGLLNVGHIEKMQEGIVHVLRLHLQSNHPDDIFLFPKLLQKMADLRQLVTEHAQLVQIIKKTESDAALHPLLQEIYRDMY
Method in brief: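 Enzyme-fragment complementation assay in which ligand-bound PPARalpha translocates and forms an active enzyme that generates chemiluminescence. Cells were plated overnight, exposed to compound for 6 hr at 37 C, and then given detection reagent for 60 min at room temperature.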

[19] = qHTS assay for cell viability of HEK293 cells (AID 743288); conditions: ATP luminescence (CellTiter-Glo), 18 h, active compounds read low; further: on the % scale 0 is the no-effect control and ±100 the full control effect; nearly all actives have a fitted effect of over 50% in size
Method in brief: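 After 18 h compound exposure at 37 C, parental HEK293 cells (2,000/well) are lysed with CellTiter-Glo and luminescence is read following 30 min at room temperature.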

[20] = qHTS assay for cell viability of the p53RE-bla HCT-116 cell line (AID 743292); conditions: p53RE-bla HCT-116 viability, ATP luminescence, 16 h; series mostly up to 95 µM; further: on the % scale 0 is the no-effect control and ±100 the full control effect; nearly all actives have a fitted effect of over 55% in size
Method in brief: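 Luminescent ATP quantitation (CellTiter-Glo) served as the viability read-out; reagent was added after 16 h compound exposure at 37 C and read after 30 min at room temperature. Cells: p53RE-bla HCT-116, 4,000 per well.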

CC(=O)NNc1ccccc1
inactive: Potency [1] > 92 µM | Potency [2] > 92 µM | Potency [3] > 92 µM | Potency [4] > 92 µM | caspase-3 activation [5] 1.53% | outcome [6] | outcome [7] | outcome [8] | outcome [9] | outcome [10] | outcome [11] | Potency [12] | outcome [13] | Potency [14] | Potency [15] | Potency [16] | Potency [17] | max response [18] -1.86% | max response [19] 2.18% | Potency [20]

CC(Cl)(Cl)Cl
inactive: Potency [1] > 92 µM | Potency [2] > 92 µM | Potency [3] > 92 µM | Potency [4] > 92 µM | caspase-3 activation [5] -0.991% | outcome [6] | outcome [7] | outcome [8] | outcome [9] | outcome [10] | outcome [11] | Potency [12] | outcome [13] | Potency [14] | Potency [15] | Potency [16] | Potency [17] | max response [18] -3.93% and -1.58% | max response [19] 6.17% and -1.09% | Potency [20]

N#CCCC#N
inactive: Potency [1] > 92 µM | Potency [2] > 92 µM | Potency [3] > 92 µM | Potency [4] > 92 µM | caspase-3 activation [5] -0.151% | outcome [6] | outcome [7] | outcome [8] | outcome [9] | outcome [10] | outcome [11] | Potency [12] | outcome [13] | Potency [14] | Potency [15] | Potency [16] | Potency [17] | max response [18] -2.27% | max response [19] -2.73% | Potency [20]

S=C1NCCN1
inactive: Potency [1] > 92 µM | Potency [2] > 92 µM | Potency [3] > 92 µM | Potency [4] > 92 µM | caspase-3 activation [5] 0.9% | outcome [6] | outcome [7] | outcome [8] | outcome [9] | outcome [10] | outcome [11] | Potency [12] | outcome [13] | Potency [14] | Potency [15] | Potency [16] | Potency [17] | max response [18] -2.28% and 8.96% | max response [19] 4.6% and 3.06% | Potency [20]

C=C(C)CCl
inactive: Potency [1] > 92 µM | Potency [2] > 92 µM | Potency [3] > 92 µM | Potency [4] > 92 µM | caspase-3 activation [5] -0.765% | outcome [6] | outcome [7] | outcome [8] | outcome [9] | outcome [10] | outcome [11] | Potency [12] | outcome [13] | Potency [14] | Potency [15] | Potency [16] | Potency [17] | max response [18] 1.24% | max response [19] -1.82% | Potency [20]
